Screens as filed in PubChem.
This is a sample that favours compounds with a hit; in the whole collection about 1.1% have one here.
TrxR1 substrate – qHTS Assay for Substrates of Mammalian Selenoprotein Thioredoxin Reductase 1 (TrxR1): qHTS | Thioredoxin reductase 1, cytoplasmic (Rattus norvegicus), O89049 | purified TrxR1 substrate turnover, NADPH consumption readout | Potency, µM (highest dose often 114 µM), without a hit: at the highest dose activity change, negative = substrate turnover | actives 0.01% (n = 390,000); note: potency is the fitted concentration of half-maximal effect; % is set by controls: 0 for no effect and ±100 for the full control effect; nearly all actives have a fitted effect of over 50% in size
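Rat TrxR1, dispensed at 90 nM, was prereduced with 400 uM NADPH (final) for 5 min at ~22 deg C, then incubated with compound 15 min before 400 uM selenite. A first-read NADPH fluorescence drop versus no-compound background flagged substrates.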
miR-21 act – qHTS Assay for Modulators of miRNAs and/orActivators of miR-21; HeLa miR-21 FLuc reporter, luciferase, 48 h; Potency, µM (titrated, usually from 38.3 µM), for the others: at the highest dose activity change, positive = activation, usual class: activators; 340,000 tested, under 10 active;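 note: % of control where 0% means no effect; miR-21 action dims this reporter so a rising signal means less miR-21 action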
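HeLa miR-21-FLuc reporter line, endogenous miR-21; 2000 cells/well in DMEM/10% FBS; compound titration up to ~40uM final, 48 h, 37 degree Celsius; luciferase detection reagent, 15 min lysis, CCD luminescence.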
TrxR1 inh – qHTS Assay for Inhibitors of Mammalian Selenoprotein Thioredoxin Reductase 1 (TrxR1): qHTS; Thioredoxin reductase 1, cytoplasmic (Rattus norvegicus), O89049; recombinant rTrxR1, NADPH fluorescence consumption, selenite substrate; Potency, µM (series often up to 114 µM), inactives show top-dose activity change, negative = inhibition, hits mostly inhibitors; actives 1% (n = 390,000); AID 588453, 2011; note: potency is the fitted concentration of half-maximal effect; % is set by controls: 0 for no effect and ±100 for the full control effect; nearly all actives have a fitted effect of over 65% in size
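Rat TrxR1 (90 nM in the dispensed reagent) was pre-reduced with 400 uM NADPH for 5 min at room temperature, then incubated with compound for 15 min. After 400 uM selenite was added, NADPH fluorescence (Ex 340/Em 450 nm) was followed for 8 min.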
PINK1 modulator – A Quantitative High throughput Screen to Identify Chemical Modulators of PINK1 Expression | PINK1 immunofluorescence, high-content cytometry, 24 h | Potency, µM (top dose mostly 76.6 µM), inactives show at the highest dose activation (PINK1 increase), usual class: activators | actives 0.2% (n = 410,000) | AID 624263, 2012; active = well fitted activation curve with a large enough effect; inconclusive = small, poorly fitted or top-dose-only effect; cell line not stated here; note: potency is the fitted concentration of half-maximal effect; % of control where 0% means no effect; nearly all actives have a fitted effect of over 65% in size
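A stable cell line was treated with compounds at 5 concentrations for 24 hours, with CCCP as control. PINK1 levels and mitochondrial localization were measured by immunofluorescence with mitochondrial, cell and nuclear markers after fixation, read by laser-scanning cytometry.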
GALK inh – qHTS Assay for Inhibitors of Human Galactokinase (GALK); Potency, µM (top dose mostly 57.5 µM), for inactives: at the top dose activity change, negative = inhibition, usual class: inhibitors; P51570; Purified GALK, Kinase-Glo residual ATP luminescence; actives 0.007% (n = 270,000); note: potency is the fitted concentration of half-maximal effect; % is set by controls: 0 for no effect and ±100 for the full control effect
Target sequence (P51570 whole entry, looked up): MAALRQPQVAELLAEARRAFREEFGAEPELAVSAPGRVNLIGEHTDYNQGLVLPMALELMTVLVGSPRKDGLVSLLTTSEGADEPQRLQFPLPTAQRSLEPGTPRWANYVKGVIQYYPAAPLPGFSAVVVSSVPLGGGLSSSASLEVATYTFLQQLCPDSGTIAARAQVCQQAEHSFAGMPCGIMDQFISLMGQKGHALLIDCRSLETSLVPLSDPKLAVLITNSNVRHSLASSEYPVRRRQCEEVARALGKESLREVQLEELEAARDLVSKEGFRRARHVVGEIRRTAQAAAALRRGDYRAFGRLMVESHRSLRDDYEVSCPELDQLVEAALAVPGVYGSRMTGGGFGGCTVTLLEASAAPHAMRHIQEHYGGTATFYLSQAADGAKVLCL
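5 nM enzyme, 35 uM ATP, 100 uM galactose, 20 mM HEPES pH8.0, 5 mM MgCl2; 1 h RT; residual ATP by Kinase-Glo Plus luminescence, qHTS format.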
* hit, by the source's call; [ ] = dose if it differs, or a comment. Unless noted, calls come from the whole dose curve; as a rule, active = well fitted curve in the direction sought with a large enough effect; inconclusive = small, poorly fitted or top-dose-only effect, or another doubt; inactive = no such curve, though single readings can be large; an effect the other way counts as inactive or inconclusive.

How did CC1(C)CC(=O)C(C(c2ccc(Br)cc2)C2C(=O)CC(C)(C)CC2=O)C(=O)C1 do in these assays?
TrxR1 substrate: 10%; miR-21 act: 0%; TrxR1 inh: 7.9µM*; PINK1 modulator: 2%; GALK inh: 3%

How did O=C(/C=C/c1ccco1)NCc1ccc2c(c1)OCO2 do in these assays?
TrxR1 substrate: 2%; miR-21 act: -7%; TrxR1 inh: 35µM*; PINK1 modulator: 1%; GALK inh: -2%

How did O=C(/C=C/c1ccco1)Nc1ccc2c(c1)OCO2 do in these assays?
TrxR1 substrate: -13%; miR-21 act: -11%; TrxR1 inh: 71µM*; PINK1 modulator: 6%; GALK inh: 6%

Results for CN1CCN(c2ccc(NC(=O)c3ccc(-c4ccc(Cl)cc4)o3)cc2)CC1 ?
TrxR1 substrate: -7%; miR-21 act: 29%; TrxR1 inh: -9%; PINK1 modulator: 3%; GALK inh: 3%

How did O=C(/C=C1\C(=O)Nc2ccccc21)/C=C1\C(=O)Nc2ccccc21 do in these assays?
TrxR1 substrate: 1%; miR-21 act: 8%; TrxR1 inh: 1µM*; PINK1 modulator: 9%; GALK inh: -4%

How did CCC1(c2ccccc2)C(=O)N(C(=O)OC(C)(C)C)N1C(=O)OC(C)(C)C (stereo not drawn) do in these assays?
TrxR1 substrate: -4%; TrxR1 inh: inconclusive; PINK1 modulator: 0%

Results for NS(=O)(=O)c1cccc(NC(=O)c2ccccc2NS(=O)(=O)c2ccc(F)cc2)c1 ?
TrxR1 substrate: 21%[57.1 µM]; miR-21 act: -2%; TrxR1 inh: 34%[57.1 µM]; PINK1 modulator: 1%; GALK inh: -1%

How did Cc1c(C)c2c(OCC(=O)NCc3ccccn3)cc3c(c2oc1=O)CCC(C)(C)O3 do in these assays?
TrxR1 substrate: 422%; miR-21 act: -3%; TrxR1 inh: 89µM*; PINK1 modulator: 2%

What do the screens show for `Cc1ccc(-n2c(CCC(=O)O)ccc2-c2cccs2)cc1Cl`?
TrxR1 substrate: 4%; miR-21 act: inconclusive; TrxR1 inh: 50µM*; PINK1 modulator: 0%

How did COC(=O)CNC(=O)C1Nc2ccccc2C2C=CCC12 (stereo not drawn) do in these assays?
TrxR1 substrate: 4%[57.1 µM]; TrxR1 inh: 8.9µM*; PINK1 modulator: 1%

How did Cc1ccc(-c2nc(CS(=O)(=O)CC(=O)N3CC(C)CC(C)C3)c(C)o2)cc1 (stereo not drawn) do in these assays?
TrxR1 substrate: 0%[57.1 µM]; miR-21 act: 9%; TrxR1 inh: 4µM*; PINK1 modulator: -1%; GALK inh: 1%

What do the screens show for `COc1cccc(Nc2ncc3ncc(=O)n(C[C@H]4CCCO4)c3n2)c1`?
PINK1 modulator: -1%

What do the screens show for `O=C(CSc1ccc(-c2ccco2)nn1)NCCc1ccccc1`?
TrxR1 substrate: 3%; miR-21 act: -2%; TrxR1 inh: 18µM*; PINK1 modulator: 0%; GALK inh: -2%

Results for Cc1ccc(NC(=O)c2cc(N3C(=O)C=CC3=O)ccc2Cl)cc1C ?
TrxR1 substrate: -2%; miR-21 act: -9%; TrxR1 inh: 3.2µM*; PINK1 modulator: 12%; GALK inh: 1%

How did CN(c1ccccc1)P(=O)(N(C)c1ccccc1)N(C)c1ccccc1 do in these assays?
TrxR1 substrate: -2%; miR-21 act: inconclusive; TrxR1 inh: 18%; PINK1 modulator: 16µM*; GALK inh: 1%

Results for CCCCOC(=O)c1ccc(NC(=O)c2ccc3c(c2)CCN3S(=O)(=O)c2ccccc2)cc1 ?
TrxR1 substrate: -1%; miR-21 act: inconclusive; TrxR1 inh: 16%; PINK1 modulator: 2%

How did COc1cccc(OC)c1OCc1cc(C2C3CCCC=C3C(C#N)=C(N)C2(C#N)C#N)c(C)cc1C (stereo not drawn) do in these assays?
TrxR1 substrate: -3%[57.1 µM]; miR-21 act: 3%; TrxR1 inh: inconclusive; PINK1 modulator: 4%; GALK inh: 0%

How did O=C(CCl)Nc1ccccc1Sc1ccccc1 do in these assays?
TrxR1 substrate: -3%; miR-21 act: 21%; TrxR1 inh: 40µM*; PINK1 modulator: -2%; GALK inh: 1%

Results for O=C(N/N=C/C(Br)=C/c1ccccc1)C(O)c1ccccc1 (stereo not drawn) ?
TrxR1 substrate: -1%; miR-21 act: -29%; TrxR1 inh: 7%; PINK1 modulator: 7%; GALK inh: 0%

Results for CCOC(=O)C1=C(O)c2ccccc2C(=O)/C1=C\c1ccc(CC)cc1 ?
TrxR1 substrate: -19%; miR-21 act: inconclusive; TrxR1 inh: 10µM*; PINK1 modulator: 16%[38.3 µM]; GALK inh: -3%

What do the screens show for `Cn1nnnc1Sc1ncnc2scc(-c3ccccc3)c12`?
TrxR1 substrate: 9%[11.4 µM]; miR-21 act: 27%; TrxR1 inh: 7%[11.4 µM]; PINK1 modulator: 0%; GALK inh: -4%

How did COc1ccc(C(=O)CSc2nnc(-c3ccco3)n2CC2CCCO2)cc1 (stereo not drawn) do in these assays?
TrxR1 substrate: -6%; miR-21 act: -6%; TrxR1 inh: inconclusive; PINK1 modulator: -2%; GALK inh: 1%

What do the screens show for `Cc1ccccc1NC(=O)CSc1nnc(-c2ccco2)c(-c2ccco2)n1`?
TrxR1 substrate: 0%; miR-21 act: -4%; TrxR1 inh: 2.5µM*; PINK1 modulator: 0%; GALK inh: 4%

Results for COC(=O)c1cc(NC(=O)c2nn(C)c3c2CSc2ccccc2-3)cc(C(=O)OC)c1 ?
TrxR1 substrate: 6%; miR-21 act: -6%; TrxR1 inh: 23%; PINK1 modulator: 4%

How did COC(=O)N1C(=O)[C@@](c2ccccc2)(C(C)C)N1C(=O)OC do in these assays?
TrxR1 substrate: -1%; miR-21 act: 2%; TrxR1 inh: 18µM*; PINK1 modulator: 1%

How did COc1cccc(CNC(=O)c2ccc(NC(=O)N3CC(C)Sc4ccccc43)cc2)c1 (stereo not drawn) do in these assays?
TrxR1 substrate: 3%; miR-21 act: 12%; TrxR1 inh: 11%; PINK1 modulator: -1%

What do the screens show for `Cc1ccc(NC(=O)c2cc(NC(=O)c3ccco3)ccc2N2CCOCC2)cc1`?
TrxR1 substrate: 3%; miR-21 act: 13%; TrxR1 inh: -3%; PINK1 modulator: -1%; GALK inh: 0%

How did COc1ccc(/C(N)=N/OC(=O)c2ccco2)cc1OC do in these assays?
TrxR1 substrate: 5%; miR-21 act: -78%; TrxR1 inh: 22%[57.1 µM]; PINK1 modulator: 2%; GALK inh: -1%
